Screening data deposited in PubChem by several laboratories.
aDG glyco up – increases alpha dystroglycan glycosylation; hit rate 0.22% among 360,000; activation, % at 10 µM; Pro5-aDG cells, alpha-DG glycosylation AlphaScreen (IIH6); 0% Pro5, 100% B10-LARGE cell signal;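 active = activation of at least 8% versus controls, or a plate z-score of at least 8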;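 note: Pro5 are CHO cells carrying HIG-tagged alpha-DG that lacks glycosylation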
beta cell repl – inducers of beta-cell replication in MIN6 cells; MIN6 cells proliferation, ATPlite luminescence, 48 h; cells starved in 0.2% serum; 100% = growth in 10% serum; proliferation, % at 10 µM; hit rate 0.29% among 330,000; AID 2380;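 active = compounds whose signal lies at least 3.5 SD above the mean of all wells on their plate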;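 note: 0% = DMSO-treated cells in low-serum medium and 100% = 10% serum control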
FAS-TE inh – blocks the thioesterase domain of human fatty acid synthase. P49327. recombinant FAS-TE, OMFH fluorogenic substrate, fluorescence endpoint. inhibition, % at 15 µM. hit rate 0.67% among 360,000;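 active = compounds whose normalised, plate-corrected inhibition of enzyme fluorescence in the single-dose primary screen is 50% or more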;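 note: 0% = DMSO with enzyme and 100% = substrate without enzyme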
H9c2 TAG inh – inhibitors of triacylglycerol accumulation | H9c2 cells, Nile Red lipid (TAG) fluorescence; cells loaded with 200 µM oleic acid | inhibition, % at 12.5 µM | hit rate 0.66% among 230,000 | AID 651582;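 active = pattern-corrected inhibition of lipid staining of at least 50% with the nuclear-stain viability signal not falling by more than 50%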;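 note: 0% = DMSO wells and 100% = triacsin C control wells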
m-calpain inh – calpain II (pig) inhibition; hit rate 0.37% among 220,000; purified calpain II, fluorogenic peptide substrate, 30 min; inhibition, % at 16 µM;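 active = inhibition above about 50%, limit read from the data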
H9c2 protect – modulators protecting cardiomyocytes from myocardial damage; hit rate 0.63% among 360,000; protection from H2O2 cell death, % at 20 µM; H9c2 cardiomyocytes, H2O2 injury protection, ATPLite, 2 h;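 active = compounds giving at least 50% protection of heart cells from peroxide-induced death in the single-dose screen, raw or plate-pattern-corrected value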;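 note: 0% = DMSO wells with peroxide and 100% = DMSO wells without peroxide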
* marks the source's active call; other numbers are inactive results; · = not tested or not shown; ! = not active in a repeat. An excerpt weighted towards active compounds, which were near 2.3% of everything screened.

SMILES | aDG glyco up | beta cell repl | FAS-TE inh | H9c2 TAG inh | m-calpain inh | H9c2 protect
O=C(COC(=O)CCc1ccccc1)NC12CC3CC(CC(C3)C1)C2 | -1 | 0 | 18 | -14 | 50* | 3
COc1ccc(CCn2c(Br)nc3c2c(=O)[nH]c(=O)n3C)cc1 | 0 | -3 | -10 | · | 9 | 64*
CCc1nc2c(OCc3ccccc3C)cccn2c1N(C)C(=O)c1ccco1 | 0 | · | -4 | 4 | · | -1
Cc1ccc(-c2n[nH]c(=O)c3ccccc23)cc1S(=O)(=O)Nc1ccc(F)cc1 | 0 | -2 | 10 | 0 | -1 | 46
CCN(CC(=O)Nc1cc(Cl)ccc1C)C(=O)C1CCN(c2ncnc3sc(C)c(C)c23)CC1 | 0 | · | 18 | -48 | · | 77*
N=c1oc2cc(O)ccc2cc1C(=O)Nc1ccc(Cl)cc1 | 0 | -7 | 2 | · | · | -19
CC1(Cc2ccc(F)cc2)C(=O)Nc2ccc(-c3cccnc3)cc21 (centres undefined) | 0 | · | -4 | -23 | · | -13
Cc1cccnc1Nc1nc(-c2ccc(O)c(O)c2)cs1 | 0 | -4 | -1 | · | 12 | 65*
Cn1c(=O)c2c(nc(Cc3ccccc3)n2C)n(C)c1=O | 0 | -2 | -1 | · | -12 | 4
COc1ccc(Cl)cc1Nc1nc(-c2sc(NC(=O)c3ccco3)nc2C)cs1 | 0 | -9 | 1 | 20 | -275 | 6
Oc1c(Br)cc(Br)cc1C=Nc1cccnc1 | 0 | -6 | -3 | · | · | 52*
CCCCc1nc2sc3c(c2c(=O)[nH]1)CCC3 | 0 | -1 | -5 | -3 | -39 | 70*
COc1ccc(C(=O)N2CCN(c3ccccc3)CC2)cc1S(=O)(=O)NC1CC1 | 0 | -1 | -3 | 2 | · | 10
O=C(NCc1ccc(F)cc1)c1ccc2c(c1)S(=O)(=O)c1ccccc1C2=O | 0 | 8 | 21 | · | · | 20
CCOc1ccc(C2c3c(oc4ccccc4c3=O)C(=O)N2c2ccc(C)cn2)cc1OC (centres undefined) | 0 | -4 | 26 | · | -34 | 16
Cc1cc(C)c(C)c(S(=O)(=O)N2CCN(C(=O)C3CSC4(C)CCC(=O)N34)CC2)c1C (centres undefined) | 0 | -1 | 4 | 2 | · | -4
CSc1nc2ccc(NC(=O)c3nn(C(C)C)c(=O)c4ccccc34)cc2s1 | 0 | 8.2* | 29 | 0 | -23 | 19
CCCc1nc2ccc(C(=O)OC)cn2c1Cc1cccc(F)c1 | 0 | · | 0 | · | · | -1
N#Cc1cccc(C#N)c1Oc1ccc(S(=O)(=O)Nc2ccccc2)cc1 | 0 | -2 | 27 | 2 | 24 | -6
CN(c1ccccc1C(=O)O)S(=O)(=O)c1ccc2[nH]c(=O)[nH]c2c1 | 0 | -4 | -3 | · | · | 1
N#Cc1c(Cl)cccc1Oc1ccc(S(=O)(=O)Nc2ccccc2)cc1 | 0 | -2 | 32 | -20 | 51* | -10
O=c1cc(CSc2nc3ccccc3c(=O)[nH]2)c2ccc(O)cc2o1 | 2 | · | -2 | -18 | -108 | 94*
NC(=O)C1CCN(C(=O)CN(C2CCCCC2)S(=O)(=O)c2ccc(F)cc2)CC1 | 0 | 0 | -3 | · | · | 2
CC(=O)Nc1ccc(NS(=O)(=O)c2cc(-c3n[nH]c(=O)c4ccccc34)ccc2C)cc1 | 0 | -1 | 1 | 2 | -4 | 56*
O=C(NCC(=O)N(Cc1cccs1)C(C(=O)NC1CCCCC1)c1ccco1)c1ccco1 (centres undefined) | 0 | -1 | -4 | -5 | -5 | 77*
SMILES | aDG glyco up | beta cell repl | FAS-TE inh | H9c2 TAG inh | m-calpain inh | H9c2 protect
COc1ccc2sc(-c3ccc(S(C)(=O)=O)cc3)c(-c3ccc(SC)cc3)c2c1 | 0 | -2 | 29 | 9 | · | 2
COC(=O)c1ccc(COc2ccc(/C=C(\C#N)c3nc4ccccc4[nH]3)cc2OC)o1 | 0 | -5 | 14 | · | -92 | 70*
Cc1ccc2cc(C#N)c(SCC(=O)NNC(=O)Cc3ccccc3)nc2c1 | 0 | · | -17 | · | 59* | 1
C(=N\Nc1nc2ccccc2[nH]1)/c1cccc2cccnc12 | 0 | -4 | -11 | 67* | 6 | -15
COc1ccc(C(=O)N=C2CCC(C#N)=C3c4cc(OC)c(OC)cc4CCN23)cc1 | 2 | 7.2* | -3 | · | 9 | 5
O=C1C=C(c2ccc(-c3ccccc3)cc2)C[C@@H](c2ccc(Cl)cc2)C1 | 0 | -2 | 29 | 16 | · | -11
O=C(Nc1ccc2c(c1)[nH]c(=O)c1ccccc12)C(F)(F)F | 0 | · | -18 | 12 | · | 64*
Cc1cccc(CSc2cccc3cccnc23)c1 | 0 | -6 | 14 | 50* | -297 | -4
O=C(NC1CCCCCCC1)C1c2ccccc2C(=O)N1Cc1ccco1 (centres undefined) | 0 | 4 | -4 | · | 9 | 10
Cn1c(=O)[nH]c(=O)c2[nH]c(N(Cc3ccccc3)Cc3ccccc3)nc21 | 0 | -1 | -11 | 0 | 65* | -35
N#Cc1c(C(F)(F)F)cc(-c2cccs2)nc1SCc1cccnc1 | 0 | -1 | 16 | · | -290 | -12
Cc1ccc(Cl)cc1N(Cc1ccc(C(=O)NCc2cccnc2)cc1)S(=O)(=O)c1ccccc1 | 0 | -6 | -4 | · | 52* | 5
N=c1n(CCN2CCOCC2)c2ccccc2n1CC(=O)c1cccc([N+](=O)[O-])c1 | 1 | -1 | 14 | 15 | · | 7
O=C(COC(=O)Cc1n[nH]c(=O)c2ccccc12)NNC(=O)c1ccc(Cl)cc1 | 0 | 1 | -6 | -13 | · | 66*
CCOC(=O)c1ccc(N2C(=O)c3n[nH]c(C)c3C2c2ccccn2)cc1 (centres undefined) | 4.6* | -1 | -4 | -1 | 0 | 5
Cn1nccc1C(=O)NC1CCCc2c1cnn2-c1cc(F)cc(F)c1 (centres undefined) | 0 | 3 | -3 | · | · | -16
C[C@@H](OC(=O)c1[nH]cnc1C(=O)NCc1ccc(CNC(=O)OC(C)(C)C)cc1)c1ccccc1 | 1 | -5 | 29 | -18 | · | 59*
CCN(CC)c1ccc(NS(=O)(=O)c2cn(C)c(=O)n(C)c2=O)c(C)c1 | 3 | 5 | -5 | -6 | · | -14
CC(C)[C@@H]1CC[C@@H](C)C[C@H]1OC(=O)C[n+]1cc(-c2ccc(Cl)cc2)n2c1CCCCC2 | 0 | -4 | -1 | 80* | 10 | -17
CC(=O)NC(c1cccc(F)c1)c1nc(-c2cnn(C)c2)cs1 (centres undefined) | 0 | · | -14 | 4 | · | 0
O=C(N/N=C/c1cc([N+](=O)[O-])ccc1O)C1C2CCCCC21 (centres undefined) | · | -4 | · | · | 12 | ·
